This passage reports Potency results from PubChem BioAssay (NCATS).

Structures are written as SMILES. Results filed as inconclusive are left out. Calls of active or inactive are those of the source. The call rests on the fitted dose curve; in most records, active means well fitted inhibition curve with a large enough effect; inconclusive means small, poorly fitted or top-dose-only effect; inactive means no such curve, though single readings can be large or run the other way.
Potency means the concentration at half of the fitted maximal effect.

A short description of this experiment: BET inhibitor-based combinations targeting novel dependencies in MECOM-rearranged (r) AML: OCI-AML3 cell line (AID 2202232). Further: nearly all actives have a fitted effect of over 35% in size. As to conditions: CellTiter-Glo luminescence, 48 h; Potency: OCI-AML3 viability; series mostly up to 46 µM. From the text:
Ecotropic viral insertion site 1 (EVI1) is located on chromosome 3q26.2 as part of the MECOM (MDS and EVI1 complex) locus. Under normal hematopoiesis, EVI1 is a regulator of hematopoietic stem cell maintenance and self-renewal and EVI1 levels decrease as the cells differentiate. In approximately 5-10% of de novo acute myeloid leukemia (AML) EVI1 is aberrantly expressed, including Chromosomal inv(3)(q21;q26.2) or t(3;3)(q21;q26.2) alterations (MECOM-r) that account for about 50% of AML with EVI1 overexpression 31. AMLs with high levels of EVI1 have a poor prognosis and an overall survival time averaging between 10-14 months. EVI1 overexpression confers resistance in leukemia cells, highlighting the need to develop new targeted therapies for EVI1 overexpressing AMLs.
Here, we performed an unbiased chemical drug screening by evaluating the single agent activity of a collection of 2,480 oncology-focused, approved and investigational drugs (NCATS Mechanism Interrogation Plates, MIPE v5.0) against a panel of seven AML cell lines. These included four MECOM-r cell-lines (AML-191, AML-194, UCSD-AML1 and HNT-34) and three non-MECOM-r AMLs (MV4-11, OCI-AML3 and SET-2). Exploiting the mechanistic redundancy built in the library, we identified target-level sensitivities in MECOM-r AML cells and relative activity as compared to other AML subtypes.
A collection of 2480 mechanistically annotated dugs (MIPE v5.0) was used to screen four 3q26.2 rearranged AML cell lines and three non-3q26.2 rearranged AML cell lines. This library purposely exploits redundancy by including multiple inhibitors of key onco-targets, while simultaneously encompassing mechanistic diversity, targeting more than 800 distinct mechanisms of action. Briefly, cells were seeded in 5 uL of growth media using a Multidrop Combi dispenser into 1536 well white polystyrene tissue culture treated plates (Corning) at a density of 500cells/well. For each cell-line, for each of the 2480 drugs in MIPE v5.0 library, an 11-point dose curve was generated via a 1536 pin-tool. Plates were incubated for 48 hr at standard incubator conditions, covered by a stainless steel gasketed lid to prevent evaporation. Cell viability was determined by luminescence based, Cell Titer Glo assay (Promega). In detail, 3 uL of Cell Titer Glo were added to each well and plates were incubated at room temperature for 15 min with a stainless-steel lid in place. Luminescence readings were taken using a Viewlux (PerkinElmer) with a 2 s exposure time per plate. Compound dose-response curves were normalized to DMSO and empty well controls on each plate. Quantitative drug activity data from dose-response curves was determined utilizing area Under the Curve (AUC) and Z-transformed AUC (Z-AUC, a mean-centering transformation applied to each individual cell-line screened).
Turning to `COc1cc(SC)ccc1C(=O)N1CCC(Cc2ccccc2)CC1`, the Potency result was “inactive”. In the case of `CCCc1nc2c(C)cc(-c3nc4ccccc4n3C)cc2n1Cc1ccc(-c2ccccc2C(=O)O)cc1`, the Potency result is “inactive”. In the case of `CCCCC(CC)COC(=O)C(C#N)=C(c1ccccc1)c1ccccc1` (stereo not given), the Potency result was “inactive”. For the compound `CNC(=O)c1cccc2cc(Oc3ccnc4cc(OCC5(N)CC5)c(OC)cc34)ccc12`, the Potency is 23.5 µM (active). Regarding `CCc1cc(C(N)=O)ccc1-n1nc(C(C)C)c2c(-n3cnc(-c4cnn(C)c4)c3)ccnc21`, the Potency is 1.86 µM (active). In the case of `OCc1ccc(-c2ccc(-c3ccc(CO)s3)o2)s1`, the Potency was 18.6 µM (active). In the case of `CC#CC(=O)N1CCC[C@H]1c1nc(-c2ccc(C(=O)Nc3ccccn3)cc2)c2c(N)nccn12`, the Potency result is “inactive”. With `COc1cc(Nc2c(C#N)cnc3cc(OCCCN4CCN(C)CC4)c(OC)cc23)c(Cl)cc1Cl` the figure was 6.61 µM (active); with `CCC[C@H](N[C@@H](C)C(=O)N1[C@@H]2CCCC[C@H]2C[C@H]1C(=O)O)C(=O)OCC`, “inactive”; with `N#Cc1ccc(NC(=O)Nc2ccccc2Br)c2n[nH]nc12`, 14.8 µM (active).

As for `CCN(CC)CCCCNc1nc2cc(Cl)c(Cl)cc2nc1-c1ccc(-c2cccs2)s1`, the Potency is 20.9 µM (active). Consider `Nc1ccc(C(=O)Nc2cccc(-c3nc(N4CCOCC4)c4oc5ncccc5c4n3)c2)cn1`, for which the Potency is 9.34 µM (active).

For the compound `CC1=C(/C=C/C(C)=C/C=C/C(C)=C/C(=O)O)C(C)(C)CCC1`, the Potency was 7.42 µM (active).

In the case of `CC(=O)SCC(Cc1ccccc1)C(=O)NCC(=O)OCc1ccccc1` (stereo not given), the Potency entry was “inactive”. For the compound `C[C@@H](CN1CC(=O)NC(=O)C1)N1CC(=O)NC(=O)C1`, the Potency is 18.6 µM (active). With `CC[C@@H](C)Nc1cc(C(=O)NC2CC3CC[C@@H](C2)N3c2ccc(C(=O)C3CC3)cn2)c(C)cc1C(N)=O` (stereo not given in full) the figure was 0.0661 µM (active). For `CC[C@@H]1C(=O)N(C)c2cnc(Nc3ccc(C(=O)NC4CCN(C)CC4)cc3OC)nc2N1C1CCCC1`, the Potency is 0.0525 µM (active).

`COc1cc(C(=O)NC2CCN(C)CC2)ccc1Nc1ncc2c(n1)N(C1CCCC1)CCC(=O)N2C(C)C`: the Potency is 14.8 µM (active).

In the case of `Fc1cc(-c2cccc3ncc(-c4cnn(C5CCNCC5)c4)nc23)cc(F)c1CN1CCOCC1`, the Potency is 11.8 µM (active). For the compound `CCOC(=O)c1ncn2c1CN(C)C(=O)c1cc(F)ccc1-2`, the Potency entry is “inactive”. Consider `CCN(CCCOc1ccc2c(Nc3cc(CC(=O)Nc4cccc(F)c4)[nH]n3)ncnc2c1)CCOP(=O)(O)O`, for which the Potency was 0.468 µM (active).

Consider `COCCCN1CCC(NC(=O)c2cc(Cl)c(N)c3c2OCC3)CC1`, for which the Potency entry was “inactive”. Consider `COc1ccc2cc(OCC3(C(=O)O)CN(C(=O)c4ccc(F)cc4)C3)ccc2c1`, for which the Potency entry was “inactive”. Turning to `c1nc2nc(Nc3ccc(N4CCOCC4)cc3)nc(NC3CCCCC3)c2[nH]1`, the Potency is 3.32 µM (active). For `COc1c2occc2cc2ccc(=O)oc12`, the Potency is 10.5 µM (active). Consider `COCCCOc1ccnc(CS(=O)c2nc3ccccc3[nH]2)c1C` (stereo not given), for which the Potency entry is “inactive”. Turning to `CCn1nc(C2CCN(C(=O)CCO)CC2)nc1-c1cnc(N)c(-c2nnc(C(C)(C)C)o2)n1`, the Potency is 1.18 µM (active). `NC(=O)c1cnccn1`: the Potency result was “inactive”. As for `Clc1ccc(C(c2ccccc2Cl)C(Cl)Cl)cc1` (stereo not given), the entry is “inactive”; as for `COc1cc2c(cc1OC)C1CC(=O)C(CC(C)C)CN1CC2` (stereo not given), “inactive”. With `CC(=O)OCC(CCn1cnc2cnc(N)nc21)COC(C)=O`, the Potency result is “inactive”. Take `Cc1ccc(C(=O)Nc2cccc(C(F)(F)F)c2)cc1-c1ccc2nc(NCCN3CCOCC3)ncc2c1`: the Potency was 0.525 µM (active). Regarding `CN1CCN(c2cc(C(=O)Nc3ccc4c(c3)-c3c(c(C(N)=O)nn3-c3ccc(F)cc3)CC4)c(Cl)cn2)CC1`, the Potency is 16.6 µM (active). With `Oc1cccc(-c2nc(N3CCOCC3)c3oc4ncccc4c3n2)c1` the figure was 0.0661 µM (active); with `Cc1cc(C(C)(C)C)c(O)c(C)c1CC1=NCCN1`, “inactive”.

`Cc1sc2c(c1C)C(c1ccc(Cl)cc1)=N[C@@H](CC(=O)Nc1ccc(OCCOCCOCCOCCNc3cccc4c3C(=O)N(C3CCC(=O)NC3=O)C4=O)cc1)c1nnc(C)n1-2` (stereo not given in full): the Potency was 0.0332 µM (active).

`NC(=O)c1ncn([C@@H]2O[C@H](CO)[C@@H](O)[C@H]2O)c1N`: the Potency entry was “inactive”. On to `O=C(O)[C@H](O)[C@@H](O)[C@H](O[C@@H]1O[C@H](CO)[C@H](O)[C@H](O)[C@H]1O)[C@H](O)CO`, for which the Potency entry was “inactive”. With `CCCCCOC(=O)Nc1nc(=O)n([C@@H]2O[C@H](C)[C@@H](O)[C@H]2O)cc1F` the entry was “inactive”.

In the case of `COc1ccc(COc2cc3oc(=O)c4cc(C(C)O)ccc4c3cc2OC)cc1` (stereo not given), the Potency was 14.8 µM (active).
